PI5P4Ka inh = inhibitors of human PI5P4K alpha; 1.2% of 330,000 active; P48426; AID 652105; PI5P4Kalpha enzyme, ADP-Glo luminescence, 60 min; hits give low values; max response, %; active means max response of -50% or lower; inconclusive means between -30% and -50%; inactive means -30% or higher; further: value at the top dose of about 77 µM
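Quantitative HTS of the MLSMR library against PI5P4Kalpha with substrate. ATP added last at 5 microM final; room temperature, 60 minutes. Remaining ATP depleted, ADP converted and read as luminescence.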
L3MBTL1 block = L3MBTL1 (human) inhibition. Q9Y468. AlphaScreen L3MBTL1–H3K9me1 peptide binding. Potency, µM (top dose mostly 57.1 µM), most hits filed as inhibitors. 0.66% of 230,000 active; further: nearly all actives have a fitted effect of over 60% in size
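Displacement of a biotinylated histone H3(1-15) peptide monomethylated at Lys9 (75 nM) from L3MBTL1 (50 nM) was measured by AlphaScreen after a 30 min room-temperature compound incubation; cefsulodin titration served as intraplate control.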
BAZ2B inh = BAZ2B (human) inhibition; 4.4% of 360,000 active; Potency, µM (series often up to 114 µM), actives largely listed as inhibitors; AlphaScreen BAZ2B-H3K14Ac peptide displacement; Q9UIF8; further: nearly all actives have a fitted effect of over 60% in size
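BAZ2B 50 nM plus b-H3(5-23)K14Ac 50 nM, PBS pH 7.4/0.01% Tween-20, 30 min RT; compound added (max 110 uM), 30 min RT; streptavidin donor/Ni-chelate acceptor beads 10 ug/mL final, 20 min dark; AlphaScreen read.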
JMJD2A Tudor = blocks the human JMJD2A Tudor domain | O75164 | AlphaScreen JMJD2A-Tudor / H3K4me3 peptide binding | Potency, µM (top dose mostly 114 µM), actives largely listed as inhibitors | 4.4% of 390,000 active | AID 504339; further: nearly all actives have a fitted effect of over 50% in size
KDM4E inh = blocks human JMJD2E demethylase activity | JMJD2E catalytic domain, FDH-coupled NADH fluorescence (FDH is formaldehyde dehydrogenase) | Potency, µM (top dose mostly 57.1 µM), actives largely listed as inhibitors | 1.6% of 230,000 active | AID 2147; active means well fitted inhibition curve with a large enough effect, not every such curve was filed as active; inconclusive means small, poorly fitted or top-dose-only effect, or another doubt; inactive means no such curve, though single readings can be large or run the other way; further: nearly all actives have a fitted effect of over 50% in size
Target sequence (B2RXH2 1-337 limits assumed): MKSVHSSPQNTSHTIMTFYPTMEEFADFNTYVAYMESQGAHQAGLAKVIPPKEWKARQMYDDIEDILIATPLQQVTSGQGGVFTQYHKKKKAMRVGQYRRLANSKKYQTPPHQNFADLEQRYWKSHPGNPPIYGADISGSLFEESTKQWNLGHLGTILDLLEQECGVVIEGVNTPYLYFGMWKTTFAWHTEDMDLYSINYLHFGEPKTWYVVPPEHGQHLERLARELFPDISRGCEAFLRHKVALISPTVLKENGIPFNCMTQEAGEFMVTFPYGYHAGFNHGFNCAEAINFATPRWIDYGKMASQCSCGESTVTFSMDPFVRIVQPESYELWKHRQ
HP1b chromo inh = HP1-beta chromodomain-methylated histone interaction inhibition. P83916. AlphaScreen HP1-beta / biotin-H3K9me3 peptide binding. Potency, µM (highest dose often 114 µM), most hits filed as inhibitors. 0.56% of 390,000 active. AID 540317; further: nearly all actives have a fitted effect of over 70% in size
Target sequence (P83916 whole entry, looked up): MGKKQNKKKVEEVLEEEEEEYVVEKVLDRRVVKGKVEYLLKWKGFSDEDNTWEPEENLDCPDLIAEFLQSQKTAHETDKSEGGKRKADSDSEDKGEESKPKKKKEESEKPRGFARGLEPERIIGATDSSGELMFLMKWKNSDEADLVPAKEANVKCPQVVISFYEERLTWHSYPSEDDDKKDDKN
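HP1-beta protein (50 nM final) preincubated 30 min at room temperature with biotinylated H3(1-18)K9me3 peptide (50 nM) in PBS pH 7.4, 0.01% Tween-20, then compound added for 30 min. AlphaScreen streptavidin donor/nickel chelate acceptor beads (10 ug/mL final), 30 min dark, luminescence read.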
Numbers stand for hits; n = inactive; u = inconclusive; x = no result shown; [ ] = another dose, or the depositor's remark. Compounds with a hit are over-represented: about 5.7% of the library has one in this group of screens. Unless noted, the call rests on the fitted dose curve; in most records, active means well fitted inhibition curve with a large enough effect; inconclusive means small, poorly fitted or top-dose-only effect; inactive means no such curve, though single readings can be large or run the other way.

SMILES | PI5P4Ka inh | L3MBTL1 block | BAZ2B inh | JMJD2A Tudor | KDM4E inh | HP1b chromo inh
Cc1c(CCNS(=O)(=O)c2ccccc2)sc2nc(-c3ccc(Cl)cc3)nn12 | x | x | n | n | x | n
CCN(CC)CCNC(=O)c1cc2ccccc2nc1Cl | n | x | 79µM | 35µM | u | n
Cn1c[n+](C)cc1/C=N/O | n | n | 89µM | 50µM | n | n
Cc1c(C(=O)O)sc2nc(/C=C/c3ccccc3OC(F)F)[nH]c(=O)c12 | -63.0 | x | 70.8µM | 15.8µM | x | u
CCn1c(SCC(=O)Nc2ccccc2)nc2c([nH]c3ccccc32)c1=O | x | x | n | n | x | n
O=C(N/N=C/c1cccc([N+](=O)[O-])c1)c1cc[n+](CCO)cc1 | n | n | 50µM | n | x | n
O=C(Nc1nc2ccc(F)cc2s1)c1ccccn1 | n | x | 40µM | n | n | n
Cc1c(/C(O)=C2/C(=O)C(=O)N(Cc3cccnc3)C2c2cccs2)cnn1-c1ccccc1 (centres undefined) | n | x | n | n | n | n
CCOc1ccccc1CNC(=O)c1nc(-c2ccc(Cl)cc2)n2c1CCCCC2 | x | x | 10µM | u | x | n
CCCCCCCC1=CC2=C(Cl)C(=O)C(C)(OC(C)=O)C(=O)C2=CO1 (centres undefined) | x | x | x | x | n | x
CN(C)c1ccc(C2CC(c3cccc(NS(C)(=O)=O)c3)=NN2C(=O)c2ccccc2)cc1 (centres undefined) | n | u | 20µM | n[11.4 µM] | u | u
CCOc1ccc(/C=C/C(=O)c2ccccc2)cc1 | n | n | n | n | n | n
Cc1ccccc1CS(=O)(=O)CCC(=O)NCCCN1CCN(c2ccccc2F)CC1 | n | n | n | n | n | n
CCN1C(=NCCOC)N[C@@H](c2cccc(C(F)(F)F)c2)C(C(=O)OC)=C1C | n | n | u | 16µM | x | n
CCCCc1ccc(N=N/C(C(=O)Nc2ccc(NC(C)=O)cc2OC)=C(/C)O)cc1 | n | n | u | u | n | n
COc1cc(N)c(C(=O)c2nccc3cc(OC)c(OC)cc23)cc1OC | n | n | n | n | x | n
CSC1=NC2(CCN(C(=O)NC3CCCCC3)CC2)N=C1c1ccc(C)c(C)c1 | x | x | n | n | x | n
COc1ccc(C(=O)NCCn2cc(SCC(=O)Nc3cccc(C)c3)c3ccccc32)cc1 | x | x | 50µM | n | x | n
COc1cc(CC(=O)NCC2CCCCC2)cc(OC)c1OC | n | x | n | n | x | n
Cc1ccc(-c2noc(CN3CCN(C(c4ccccc4)c4ccccc4)CC3)n2)cc1 | n | n | n | n | n | n
O=C(ONC(=O)C1C2C=CC(C2)C1C(=O)NOC(=O)c1ccccc1)c1ccccc1 (centres undefined) | n | x | x | 0.79µM | x | n
CC(C)(C)C1=Nn2c(nnc2-c2ccccc2F)SC1 | x | n | n | n | n | n
CCN(Cc1ccc(N(C)C)cc1)C(C)C(=O)Nc1ccc(S(=O)(=O)N2CCCC2)cc1 (centres undefined) | n | u | 40µM | 32µM | x | n
CCOc1cc(S(=O)(=O)N2CCOCC2)ccc1F | n | n | n | n | n | n
O=C(CN(CCc1ccccc1)S(=O)(=O)c1ccc(Br)cc1)NCc1ccc(Cl)cc1 | x | x | u | 14µM | x | n
SMILES | PI5P4Ka inh | L3MBTL1 block | BAZ2B inh | JMJD2A Tudor | KDM4E inh | HP1b chromo inh
CCCOc1ccc(C(=O)Nc2ccc(S(=O)(=O)N3C[C@@H]4C[C@@H](C3)c3cccc(=O)n3C4)cc2)cc1 | n | n | n | n | x | n
COc1ccc(-c2csc(N(CCCN(C)C)C(=O)c3ccc(C)cc3)n2)cc1 | n | n | u | u | x | n
O=C(CN1C(=O)/C(=C\c2ccco2)SC1=S)Nc1ccc(O)cc1C(=O)O | -62 | x | 40µM | n | x | n
CCN(CC)C(=O)c1[nH]cnc1C(=O)NCc1ccc(CNC(=O)OC(C)(C)C)cc1 | n | n | n | n | x | n
CCOC(=O)N1CCN(S(=O)(=O)c2ccc(C(=O)NNc3nc4cc(C)cc(C)c4s3)cc2)CC1 | n | u | u | u | 25µM | n
CCCCC1(C)OC(=O)C(=Cc2ccc(N(CC)CC)cc2)C(=O)O1 (centres undefined) | n | n | 56.2µM | u | n | n
CC1CN(C(=S)NC2CCCC2)CC(C)O1 (centres undefined) | n | x | n | n | x | n
C#CCOCCOCCOCCNc1nc(N2CCN(C(=O)[C@H](CCCCN)n3cc([C@@H](N)CO)nn3)CC2)nc(N2CCN(C(=O)[C@H](Cc3cc4ccccc4[nH]3)n3cc([C@@H](N)CO)nn3)CC2)n1 | x | x | 22µM | x | n | x
O=C(c1ccc(Cl)cc1)N1CCN(c2ccc(F)cc2)CC1 | n | n | n | n | n | n
Cc1ccc2nc(NC(=S)NC(=O)c3ccc(OC(C)C)cc3)sc2c1 | n | n | 56µM | n | n | n
CC(=O)NC(c1ccc(C(C)C)cc1)c1ccc2cccnc2c1O (centres undefined) | n | n | u | 56µM | x | n

Source: PubChem
